# The panel holds about 83,000 compounds, 20% with a hit somewhere; the sample as a whole holds those more often.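 Results are percent growth after 48 hours of single-concentration exposure. 100 means growth as in untreated cells, lower positive values show inhibition; negative values down to -100 show cell death.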 Unmarked numbers belong to inactive results. Activity calls are given as the source filed them.
# Test system: SK-MEL-28 melanoma
# Assay: NCI-60 one-dose screen, 48 h (100 = growth as untreated, 0 = no growth, -100 = all killed)
# Settings: 10 µM unless noted
# Experimental: Growth inhibition of the SK-MEL-28 human tumor cell line is measured as a screen for anti-cancer activity. Cells are grown in 96 well plates and exposed to the test compound for 48 hours. Compounds are tested at a single concentration, which is 10^-5 M for most compounds. The reported endpoint is percent growth (GI% or GIPRCNT), where numbers from 0 - 100% represent growth inhibition, and numbers from -100% - 0 represent cell death. For example, a value of 40 represents 60% growth inhibition. A value of 0 means no net growth occurred over the course of the experiment. A value of -40 indicates 40% of cells at the beginning of the experiment died by the end of the experiment. A value of -100 means all cells are dead at the end of the experiment.
# NCI-60 Human Tumor Cell Lines Screen was performed using the standard one-dose NCI protocol, which is described in more detail at https://dtp.cancer.gov/discovery_development/nci-60/default.htm.
# Compounds with GIPRCNT values below 10 were considered active. Activity score was based on GIPRCNT using the following formula: […]
# Score is 0 for GIPRCNT values of 100 or above, 50 for GIPRCNT values of 0, and 100 for GIPRCNT values of -100.
row,Structure (SMILES),growth
1,COc1ccc(C(=O)c2cc3c(N)c(C(=O)Nc4cccc(OC)c4)sc3nc2C)cc1,56.7%
2,Cc1ccc(C(c2c(O)c3cc(Br)ccc3[nH]c2=O)c2c(O)c3cc(Br)ccc3[nH]c2=O)cc1,89.6%
3,COc1cc2nc(-c3ccc(C(F)(F)F)cc3)cc(OCCCN3CCC(O)CC3)c2cc1OC,62.7%
4,N#C/C(=C\c1ccc(Br)cc1)n1nnc2cccc(F)c21,49.5%
5,CC1(c2ccccc2)NC(=O)N(CC(=O)Nc2cccc(I)c2)C1=O (stereo not given),93%
6,Nc1ccccc1NC(=O)c1ccc(CN2CCC/C(=C\c3cccc(Cl)c3)C2=O)cc1,48.2%
7,O=C(Nc1ccc2cc3ccc(NC(=O)N4CCCCCC4)cc3nc2c1)N1CCCCCC1,-82.1% (active)
8,COc1ccc2c(Nc3ccc(NS(C)(=O)=O)cc3)c3ccccc3nc2c1,-13.5% (active)
9,CC(C)(C)CC(C)(C)Nc1c(-c2ccc(C(F)(F)F)cc2)nc2cnccn12,93.9%
10,c1ccc(-c2nnc(Nc3ccc4c(c3)OCCO4)o2)c(NCc2ccncc2)c1,63.3%
11,Cc1c([N+](=O)[O-])cc(C(C)(C)C)cc1[N+](=O)[O-],99.2%
12,NC(=O)C1(N2CCCCC2)CCN(CCCC(=O)c2ccc(F)cc2)CC1,51.7%
13,Cn1c(=O)c2[nH]c(CCCc3nc4c([nH]3)c(=O)n(C)c(=O)n4C)nc2n(C)c1=O,131%
14,Fc1cc(C2=NNC(c3ccc[nH]3)C2)ccc1-n1ccc(C(F)(F)F)n1 (stereo not given),104%
15,C#CC(=O)Nc1cccc2c1cc(C)n2-c1nc2c(c(NCc3ccccc3)n1)CCCC2,-58.4% (active)
16,Cn1ncc2c(Nc3ccccc3Cl)nc(Cl)nc21,119%
17,COc1ccc(Cc2nc3cc(OC)c(OC)cc3c(=O)[nH]2)cc1,79.3%
18,Cc1ccc2[nH]c(=S)n(-c3ccc(S(=O)(=O)Nc4ccc(Cl)nn4)cc3)c(=O)c2c1,108%
19,COc1ccc(C2=NN(C(C)=O)C(c3cn(Cc4ccc(Cl)cc4)c4ccccc34)C2)cc1 (stereo not given),94%
20,COc1ccc(C(=O)/C=C/c2ccc(OCc3ccccc3)c(OC)c2)cc1OC,89.6%

row,Structure (SMILES),growth
1,CCN1C(=O)/C(=c2\sc3n(c2=O)NC2C(N=3)N(CC)C(=O)N2CC)c2ccccc21 (stereo not given),55.5%
2,CSc1nc(O)c(-c2ccccc2)c(=O)[nH]1,101%
3,Cc1c2c(cc[n+]1Cc1ccccc1)c1ccc(OCC3CCCCC3)cc1n2CC1CCCCC1,-95.8% (active)
4,COc1ccc(C(=O)c2cc3c(N)c(C(=O)Nc4cccc(Cl)c4)sc3nc2C)cc1,65.7%
5,COc1cc2nc(-c3ccc(C(F)(F)F)cc3)cc(OCCN3CCCC3)c2cc1OC,78.6%
6,C[C@@H]1CN(Cc2ccc(/C=C/c3n[nH]c4ccc5nc(-c6cn[nH]c6C(F)(F)F)c6c(c5c34)CCCC6)cc2)C[C@H](C)O1,40.6%
7,COc1cc(C(=O)/C=C/c2c(C)n([O-])c3ccc(Cl)cc3[n+]2=O)cc(OC)c1OC,80.8%
8,CNC(=O)NCC1OC(n2cnc3c(NC(=O)Nc4ccccc4)ncnc32)C(O[Si](C)(C)C(C)(C)C)C1O[Si](C)(C)C(C)(C)C (stereo not given),60%
9,COc1ccc(NC(=O)c2sc3nc(C)c(C(O)c4ccc(OC)cc4)cc3c2N)cc1 (stereo not given),65.8%
10,Nc1cc(N)c2cccnc2c1O,73.6%
11,C=CCn1c(SCC(=O)Nc2ccc(C(=O)/C=C/c3cc(OC)c(OC)c(OC)c3)cc2)nnc1-c1cc(-c2ccc(S(C)(=O)=O)cc2)nc2ccccc12,108%
12,CNC(=O)c1c(NC(=O)c2ccc(C(C)C)cc2)sc2c(CN(C)C)c(O)ccc12,94.5%
13,COc1cc(/C=C/C(=O)c2ccc(Nc3ncnc4ccccc34)cc2)cc(OC)c1,86.3%
14,COc1ccccc1/C=C1\COc2ccc(-c3ccccc3)cc2C1=O,57.3%
15,Clc1nc(Cl)c2ncn(CC3(Cn4cnc5c(Cl)nc(Cl)nc54)COC3)c2n1,-97.9% (active)
16,Cc1cc(Nc2cccc(C(F)(F)F)c2)n2c(nc3ccccc32)c1C#N,54.8%
17,Clc1ccc(C2CC(c3cccc(Nc4ccncc4)c3)=NN2c2ccccc2)cc1 (stereo not given),9.8% (active)
18,COc1ccc(-c2nc(N/N=C/c3cccc(O)c3)nc(N3CCOCC3)c2C#N)cc1,33.9%
19,N#CSCC1CC(O)(c2ccccc2)C(c2ccccc2)C(c2ccc(F)cc2)O1 (stereo not given),-15.5% (active)
20,COc1ccc(/C(C)=N/NC(=O)CSc2nc3ccccc3c(=O)n2Cc2ccc(S(N)(=O)=O)cc2)c(OC)c1,110%

# — PubChem BioAssay (NCI)
